In PubChem BioAssay (NCI) one finds growth data, which are given here for 29 compounds.

Common to all, as to experiment: NCI-60 one-dose screen, 48 h (100 = growth as untreated, 0 = no growth, -100 = all killed)
Conditions in all cases: 10 µM unless noted

In assay [1] the test system is T-47D breast.
Assay [2] relates to BT-549 breast.
Assay [3] deals with MDA-MB-435 melanoma.
Assay [4] deals with SW-620 colon.
Assay [5] deals with MCF7 breast.
Assay [6] deals with HCT-116 colon.
Assay [7] deals with HCC-2998 colon.
Assay [8] has as its system KM12 colon.

Compounds without any hit were thinned out: in the full panel of roughly 83,000, 20% have a hit.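 Compound tested at a single concentration for 48 hours in 96-well plates; a percent growth value below 10 was scored as active.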 Unmarked numbers belong to inactive results. Activity calls are given as the source filed them.

As to `COc1ccc2c(c1)[nH]c(=O)c1c3cc(OC)ccc3cn21`, the growth in assay [1] is 13.6%; in assay [2], 36.8%; in assay [3] it was -9.37% (active); in assay [4] it was -2.37% (active); in assay [5], 14.1%; in assay [6], -89% (active). Besides, the growth in assay [7] is 32.1%; in assay [8], -13.1% (active).

For the compound `CC(=O)Oc1csc(N(C(C)=O)c2cc(C(=O)O)cc(C(=O)O)c2)n1`, the growth in assay [1] was 108%; in assay [2], 82.8%; in assay [3], 102%; in assay [4] it was 96.1%; in assay [5] it was 95%; in assay [6], 91.3%. Further, the growth was 98.6% in assay [7] and 99.8% in assay [8].

On to `COc1ccc(C(=O)N2NC(=O)/C(=C/c3ccc(Br)cc3)N=C2c2ccccc2)cc1`, for which the growth is 85.6% in assay [1]; 85.5% in assay [2]; 90.7% in assay [3]; 91.3% in assay [4]; 85.1% in assay [5]; 75.5% in assay [6]. Besides, the growth is 105% in assay [7] and 99.6% in assay [8].

Regarding `N[C@H]1CN(C(=O)c2cc3cc(Br)c(F)c(F)c3[nH]2)C[C@@H]1O`, the growth in assay [1] was 91.3%; in assay [2], 89.5%; in assay [3], 99.2%; in assay [4], 101%; in assay [5] it was 89.3%; in assay [6] it was 93.6%. Also, the growth in assay [7] was 93.3%; in assay [8], 104%.

In the case of `O=C1/C(=C/c2ccc(Cl)cc2)CN(Cc2cn(CCNc3ccnc4cc(Cl)ccc34)nn2)C/C1=C\c1ccc(Cl)cc1`, the growth in assay [1] was -32.6% (active); in assay [2], -96.4% (active); in assay [3] it was -98.6% (active); in assay [4], -92.5% (active); in assay [5] it was -100% (active); in assay [6], -85.5% (active). The figures for the growth in assay [7] and in assay [8] were -95.1% (active) and -93.9% (active), respectively.

In the case of `COc1ccc(OC)c(/C=C2\Oc3cc(OCCCN4CCCC4)ccc3C2=O)c1`, the growth in assay [1] was 92.6%; in assay [2], 87.9%; in assay [3], 91.2%; in assay [4], 55.9%; in assay [5], 55.7%; in assay [6], 46.1%. In addition, the figures for the growth in assay [7] and in assay [8] were 87.3% and 73.6%, respectively.

Take `O=C(Nc1ccc(NCCN2CCOCC2)nc1)c1ccc([N+](=O)[O-])cc1`: the growth in assay [1] was 107%; in assay [2], 98.6%; in assay [3], 97.8%; in assay [4] it was 104%; in assay [5], 89.2%; in assay [6], 97.2%. The growth in assay [7] is 101%; in assay [8], 104%.

In the case of `Cn1ccc(Nc2nccc(Oc3ccc(C(=O)Nc4cccc(F)c4)c(Cl)c3)n2)c1`, the growth in assay [1] is 38.8%; in assay [2], 80.5%; in assay [3] it was 81.3%; in assay [4], 85.4%; in assay [5], 85.9%; in assay [6], 86.8%. Besides, the growth in assay [7] is 81.9%; in assay [8] it was 102%.

With `CN1CCN(CCCOc2ccc3nc(Nc4ccc(Cl)c(C(F)(F)F)c4)ccc3c2)CC1`, the growth in assay [1] is 76.7%; in assay [2] it was 102%; in assay [3] it was 59.6%; in assay [4], 0.0049% (active); in assay [5] it was 27.1%; in assay [6], 26.3%. In addition, the growth in assay [7] is 6.68% (active); in assay [8], 28.8%.

Turning to `CC(C)CSc1nc(NN)c(C#N)c(-c2ccc(F)cc2)n1`, the growth in assay [1] is 66.7%; in assay [2], 85.3%; in assay [3], 78.9%; in assay [4] it was 91.9%; in assay [5] it was 73.8%; in assay [6] it was 68.9%. The growth in assay [7] was 54.4%; in assay [8], 58.1%.

As to `CCN1CCN(CC(=O)N2c3cccc4cccc(c34)N(C(=O)CN3CCN(CC)CC3)C2c2cn(-c3ccccc3)nc2-c2cccc([N+](=O)[O-])c2)CC1`, the growth was -70.7% (active) in assay [1]; 80.7% in assay [2]; -75.7% (active) in assay [3]; -43.6% (active) in assay [4]; -29% (active) in assay [5]; -54.9% (active) in assay [6]. Further, the figures for the growth in assay [7] and in assay [8] were -49.1% (active) and 23.4%, respectively.

As for `COc1ccc(-c2nc(/C=C3/C(=O)Nc4ccc(F)cc43)c3ccccn23)cc1`, the growth is 100% in assay [1]; 104% in assay [2]; 113% in assay [3]; 87.7% in assay [4]; 48.7% in assay [5]; 62% in assay [6]. The values for the growth in assay [7] and in assay [8] were 104% and 102%, respectively.

For `O=C1c2ccccc2-c2ccccc2C1(Cl)Cl`, the growth in assay [1] was -42.7% (active); in assay [2], -84% (active); in assay [3], -90.1% (active); in assay [4], -65.8% (active); in assay [5], -88.7% (active); in assay [6] it was -70.6% (active). For the same compound, the growth in assay [7] was 89.6%; in assay [8] it was -90.6% (active).

`O=S1(=O)CCC(N(/N=C/c2ccco2)c2ccccc2)C1` (configuration not stated): the growth was 103% in assay [1]; 101% in assay [2]; 107% in assay [3]; 95.4% in assay [4]; 96.4% in assay [5]; 97.4% in assay [6]. For the same compound, the growth was 97.6% in assay [7] and 103% in assay [8].

Regarding `COc1ccc(-c2nc(/C=N/Nc3cc(C)nc4ccc(Cl)cc34)c(C)o2)cc1`, the growth was -38% (active) in assay [1]; -34.9% (active) in assay [2]; -97.1% (active) in assay [3]; -88.6% (active) in assay [4]; -80.2% (active) in assay [5]; -86% (active) in assay [6]. In addition, the growth was -48.3% (active) in assay [7] and -87% (active) in assay [8].

On to `Cc1c(C(N)=O)sc2c1c(=O)n(Cc1ccccc1)c1nnc(Nc3ccccc3)n21`, for which the growth is 89% in assay [1]; 123% in assay [2]; 103% in assay [3]; 108% in assay [4]; 100% in assay [5]; 94.2% in assay [6]. The figures for the growth in assay [7] and in assay [8] were 110% and 93.6%, respectively.

On to `COc1cc(NC(N)=NCCC(C)(C)Oc2ccc(C(F)(F)F)cc2)ncc1C#N`, for which the growth was -44.6% (active) in assay [1]; 40.4% in assay [2]; -91.2% (active) in assay [3]; -79% (active) in assay [4]; -71.1% (active) in assay [5]; -88.4% (active) in assay [6]. Besides, the values for the growth in assay [7] and in assay [8] were -86.6% (active) and -51.7% (active), respectively.

For `FC(F)(F)c1ccccc1-c1cn2c(ccc3ccccc32)n1`, the growth in assay [1] was 104%; in assay [2] it was 80.8%; in assay [3] it was -25.3% (active); in assay [4] it was 44.2%; in assay [5], 77.4%; in assay [6], 74.9%. Moreover, the growth in assay [7] was 99.2%; in assay [8], 87%.

As to `C=CCSc1n[nH]c(-c2cccs2)n1`, the growth is 94.8% in assay [1]; 99.5% in assay [2]; 106% in assay [3]; 102% in assay [4]; 101% in assay [5]; 98.6% in assay [6]. The growth was 117% in assay [7] and 111% in assay [8].

In the case of `Cn1ncc2c(Sc3ccc(Cl)cc3)ncnc21`, the growth is 76.1% in assay [1]; 62.1% in assay [2]; 92.3% in assay [3]; 100% in assay [4]; 87.4% in assay [5]; 103% in assay [6]. Also, the growth in assay [7] is 85.7%; in assay [8] it was 95.6%.

With `COc1cc(-c2nn(-c3cccc(NC(=O)Nc4cccc(C(F)(F)F)c4)c3)cc2-c2ccncc2)ccc1Cl`, the growth in assay [1] was -4.03% (active); in assay [2], -15.4% (active); in assay [3] it was -50% (active); in assay [4] it was 8.92% (active); in assay [5], -6.3% (active); in assay [6] it was 0.0611% (active). In addition, the growth is -18.4% (active) in assay [7] and -27.8% (active) in assay [8].

In the case of `COc1ccncc1S(=O)(=O)NC(=O)Nc1ccc(Cl)c(Cl)c1`, the growth is 78.1% in assay [1]; 111% in assay [2]; 100% in assay [3]; 99.6% in assay [4]; 105% in assay [5]; 91.7% in assay [6]. Besides, the growth was 101% in assay [7] and 91.9% in assay [8].

On to `O=[N+]([O-])c1ccc(Sc2ncccn2)c([N+](=O)[O-])c1`, for which the growth in assay [1] is 41.1%; in assay [2] it was -16.3% (active); in assay [3], 69.2%; in assay [4] it was 22.8%; in assay [5] it was 34.4%; in assay [6], 37.5%. For the same compound, the growth is 66.2% in assay [7] and 55.9% in assay [8].

For `CC(=O)Nc1ccc(/C=C/C(=O)c2ccccc2)cc1`, the growth in assay [1] was 73.9%; in assay [2], 86.2%; in assay [3] it was 114%; in assay [4], 53.2%; in assay [5], 56.4%; in assay [6], 77%. For the same compound, the growth is 113% in assay [7] and 46.6% in assay [8].

Regarding `CCCCCCN1CSC(=S)N(CCCCCC)C1`, the growth was 96.4% in assay [1]; 100% in assay [2]; 97.6% in assay [3]; 94.2% in assay [4]; 102% in assay [5]; 86% in assay [6]. The growth in assay [7] is 96.6%; in assay [8], 103%.

Turning to `COc1cc(-c2ncn(/C=C\C(=O)OC(C)C)n2)cc(C(F)(F)F)c1`, the growth was 16.3% in assay [1]; -62.6% (active) in assay [2]; -34.7% (active) in assay [3]; 0.254% (active) in assay [4]; -24.5% (active) in assay [5]; 2.85% (active) in assay [6]. The growth in assay [7] was -39.8% (active); in assay [8], 0.0792% (active).

With `COc1cc(/C=C/C(=O)c2c(C)nc3ccccc3c2C)ccc1OCCCCOc1cc2c(cc1OC)C(=O)N1CCC[C@H]1C=N2`, the growth was -64.7% (active) in assay [1]; -64.8% (active) in assay [2]; -34.8% (active) in assay [3]; -62.2% (active) in assay [4]; -86% (active) in assay [5]; -65.9% (active) in assay [6]. The results for the growth in assay [7] and in assay [8] were -100% (active) and -69.7% (active), respectively.

`CCOC(=O)c1cn2c3c(cc(C)cc3c1=O)C(=O)/C(=C/c1ccccc1)C2`: the growth in assay [1] is 81.7%; in assay [2], 84.3%; in assay [3] it was 107%; in assay [4], 101%; in assay [5] it was 86.7%; in assay [6], 86.4%. The growth in assay [7] was 98.9%; in assay [8], 102%.

`COc1ccc(C(=O)NC(=O)Nc2cc3c(cc2F)/C(=C/c2[nH]c(C)c(CCC(=O)O)c2C)C(=O)N3)c(F)c1`: the growth in assay [1] was 47.8%; in assay [2], 25.2%; in assay [3], 36.8%; in assay [4], 26.6%; in assay [5], 41.7%; in assay [6] it was 37%. Further, the growth is 50.3% in assay [7] and 11.7% in assay [8].
